# Assay results taken from PubChem BioAssay (NCI).
# Values joined by “and” are separate entries in the source; they are usually repeats but may differ in a detail not shown here. Identical values can stand only once. About 83,000 compounds went through this panel and 20% of them were active in at least one assay; those are over-represented in the sample as a whole.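 The endpoint reported here, percent growth, reads 100 for growth as untreated, 0 for no net growth and -100 for all cells dead.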 Values without a mark were called inactive. Active and inactive are the calls of the source.
# System: TK-10 renal
# Assay: NCI-60 one-dose screen, 48 h (100 = growth as untreated, 0 = no growth, -100 = all killed)
# Conditions: 10 µM unless noted
# Experimental: Growth inhibition of the TK-10 human tumor cell line is measured as a screen for anti-cancer activity. Cells are grown in 96 well plates and exposed to the test compound for 48 hours. Compounds are tested at a single concentration, which is 10^-5 M for most compounds. The reported endpoint is percent growth (GI% or GIPRCNT), where numbers from 0 - 100% represent growth inhibition, and numbers from -100% - 0 represent cell death. For example, a value of 40 represents 60% growth inhibition. A value of 0 means no net growth occurred over the course of the experiment. A value of -40 indicates 40% of cells at the beginning of the experiment died by the end of the experiment. A value of -100 means all cells are dead at the end of the experiment.
# NCI-60 Human Tumor Cell Lines Screen was performed using the standard one-dose NCI protocol, which is described in more detail at https://dtp.cancer.gov/discovery_development/nci-60/default.htm.
# Compounds with GIPRCNT values below 10 were considered active. Activity score was based on GIPRCNT using the following formula: […]
# Score is 0 for GIPRCNT values of 100 or above, 50 for GIPRCNT values of 0, and 100 for GIPRCNT values of -100.
row,Structure (SMILES),growth
1,Nc1cccc2cccc([N+](=O)[O-])c12,109%
2,O=C(C[P+](c1ccccc1)(c1ccccc1)c1ccccc1)c1ccccc1,94.4%
3,CCOc1cc2c(cc1O)/C(=N\OC)C[C@@H]1[C@@H]2CC[C@]2(C)[C@@H](O)CC[C@@H]12,-12.5% [100 µM] (active) and -99.5% [100 µM] (active)
4,O=C1c2ccccc2Cc2cccc(Cl)c21,89.6%
5,O=C1C=CC(=O)N1c1ccc(O)cc1,103%
6,O=C(c1ccc(O)c(Br)c1)c1ccc(O)c(Br)c1,99.4%
7,CCN1CCCC(Nc2cc(C)nc(/N=C(/N)Nc3ccc(Cl)c(Cl)c3)n2)C1 (stereo not given),-88.6% (active)
8,COC(=O)c1ccc(=O)c2nc3/c(=C/O)c(O)cc(=O)c3[nH]c12,48.1%
9,CC(C)(C)CC(C)(C)c1ccc(OCCOCCSC(=N)N)cc1,78%
10,O=C(Cc1ccccc1)C(F)(F)F,103%
11,Oc1c(Cl)cc(Cl)cc1C=NCC1CCC(CN=Cc2cc(Cl)cc(Cl)c2O)CC1 (stereo not given),124%
12,CCCCCCCCCCCC[n+]1ccc(CCCCCCCCC)cc1,-31.4% (active)
13,C=C(C)C1CC2(C)C(C)CC(O)CC2C(OC(=O)C=C(C)C)C1O (stereo not given),17.2% [100 µM] and 48.8% [100 µM]
14,CCOC(=O)C1(C)CCCC1N (stereo not given),98.7%
15,S=C=Nc1ccc(N2CCOCC2)cc1,93.2%
16,Cc1ccc2c(c1)sc(-c1ccc(N(C)C)cc1)[n+]2C,14.8%
17,CCCCCCCCC(=O)OCCCC(CCC(CCC1CCCO1)OC(=O)CCCCCCCC)OC(=O)CCCCCCCC (stereo not given),87.9%
18,Cc1cc2cccnc2c2ncccc12,11.9%
19,Oc1ccc(Cl)cc1C(c1cc(Cl)ccc1O)C(Cl)(Cl)Cl,77.5%
20,CCOC(=O)c1c(C)[nH]c2ccc(O)cc12,128%

row,Structure (SMILES),growth
1,O=C1C=CC(=O)c2c(O)c(CO)c(CO)c(O)c21,107%
2,Clc1ccc(-n2ncc3c(NCCCN4CCOCC4)ncnc32)cc1,107%
3,Clc1ccc(Cc2nc3ccccc3s2)cc1,119%
4,CC1=CC(=NC(=O)CBr)C=C/C1=N\S(=O)(=O)c1ccccc1,79.2%
5,CCCOS(=O)(=O)c1ccccc1,102%
6,N#CC(I)CS(=O)(=O)c1ccccc1 (stereo not given),89.7%
7,COC1CC(C)C(OC)c2cc(O)cc(c2O)NC(=O)/C(C)=C/C=C\C(C)C(OC(N)=O)/C(C)=C\C(C)C1OC (stereo not given),68%
8,CC1(C=O)CCC23COC4(CCC5C6(C)CCC(OC7OCC(OC8OC(CO)C(O)C(OC9OC(CO)C(O)C(O)C9O)C8OC8OCC(O)C(O)C8O)C(O)C7OC7OC(CO)C(O)C(O)C7O)C(C)(C)C6CCC5(C)C4(C)CC2O)C3C1 (stereo not given),-87.3% [100 µM] (active) and -69.8% [100 µM] (active)
9,COC1=CC(=O)c2c(O)c3c(c(O)c2C1=O)CC(C)(O)OC3 (stereo not given),66.1%
10,O=C1C=Cc2ccccc2/C1=C/c1nc(-c2ccccc2)oc1O,136%
11,COc1cc(/C=C/c2ccnc3ccccc23)cc(OC)c1OC,70.1%
12,CCOc1cc(F)c([N+](=O)[O-])cc1[N+](=O)[O-],12.5%
13,C/C(=N\NC(=S)N1CC2CCC(CC2)C1)c1ccccn1,21.6%
14,COc1cc(NCc2ccc3nc(N)nc(N)c3c2C)cc(OC)c1OC (tested in a mixture with another compound),31.1%
15,NC(=S)N/N=C\c1nccc2c(N)cccc12,48%
16,Cc1ccc(/C=C2\CNC/C(=C\c3ccc(C)cc3)C2=O)cc1,16.9%
17,CCC[CH2][Sn]1([CH2]CCC)[O]C2C(CO)OC(n3ccc(N)nc3=O)C2[O]1 (stereo not given),-98.2% (active)
18,O=C(CCl)N1c2ccccc2Sc2c1ccc1ccccc21,119%
19,CC1(C)CCCC2=C1C(=O)N(SC(Cl)(Cl)Cl)C2=O,88.2%
20,CCOc1ccc(C(C[N+](=O)[O-])Sc2ccccc2N)cc1 (stereo not given),106%
